# PLK1 PBD block: blocks phosphopeptide binding to human PLK1 polo-box domain | P53350 | hit rate 2.8% among 360,000 | AID 720504 | Plk1 PBD binding of FITC phosphopeptide, fluorescence polarization | Potency, µM, for inactives: max response, negative = inhibition, actives largely listed as inhibitors; also: series mostly up to about 57 µM; % is scaled to controls: 0 for no effect and ±100 for the full control effect; nearly all actives have a fitted effect of over 65% in size
# Target sequence (P53350 whole entry, looked up, the tested form may be a part): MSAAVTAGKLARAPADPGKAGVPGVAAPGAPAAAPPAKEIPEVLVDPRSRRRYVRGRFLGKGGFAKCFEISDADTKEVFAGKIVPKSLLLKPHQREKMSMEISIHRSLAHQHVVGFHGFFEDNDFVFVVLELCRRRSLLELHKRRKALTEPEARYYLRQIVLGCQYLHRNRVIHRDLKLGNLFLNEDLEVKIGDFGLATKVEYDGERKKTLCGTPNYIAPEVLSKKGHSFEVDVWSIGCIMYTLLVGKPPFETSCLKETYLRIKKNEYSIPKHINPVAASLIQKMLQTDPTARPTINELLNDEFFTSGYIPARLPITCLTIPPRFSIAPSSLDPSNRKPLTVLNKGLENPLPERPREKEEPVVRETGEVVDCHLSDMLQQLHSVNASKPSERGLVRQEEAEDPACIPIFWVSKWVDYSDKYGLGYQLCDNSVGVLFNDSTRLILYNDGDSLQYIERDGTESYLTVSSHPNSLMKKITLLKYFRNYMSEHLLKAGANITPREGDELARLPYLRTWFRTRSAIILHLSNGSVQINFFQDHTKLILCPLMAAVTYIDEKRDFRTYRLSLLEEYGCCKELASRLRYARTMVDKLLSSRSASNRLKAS
# HP1b binding inh: blocks HP1-beta chromodomain binding to methylated histone tails. P83916. AlphaScreen HP1-beta / biotin-H3K9me3 peptide binding. Potency, µM (top dose mostly 114 µM), without a hit: at the highest dose activity change, negative = inhibition, most hits filed as inhibitors. hit rate 0.56% among 390,000. AID 540317; also: nearly all actives have a fitted effect of over 70% in size
# Target sequence (P83916 whole entry, looked up): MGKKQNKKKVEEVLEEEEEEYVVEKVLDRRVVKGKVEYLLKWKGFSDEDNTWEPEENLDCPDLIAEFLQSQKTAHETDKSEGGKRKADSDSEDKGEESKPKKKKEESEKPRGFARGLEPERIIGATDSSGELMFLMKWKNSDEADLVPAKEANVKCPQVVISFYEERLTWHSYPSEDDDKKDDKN
#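 AlphaScreen: HP1-beta (50 nM) preformed 30 min with biotin-H3(1-18)K9me3 peptide (50 nM) in PBS pH 7.4, 0.01% Tween-20. Compound added for 30 min at RT, then streptavidin donor/nickel chelate acceptor beads (10 ug/mL) for 30 min.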
# G9a block: G9a (human) methyltransferase inhibition; hit rate 8.8% among 350,000; Q96KQ7; Potency, µM (highest dose often 102 µM), for the others: at the highest dose activity, negative = inhibition, most hits filed as inhibitors; G9a H3K9 monomethylation, AlphaScreen, 2 h; also: % is scaled to controls: 0 for no effect and ±100 for the full control effect; nearly all actives have a fitted effect of over 75% in size
#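 G9a (20 nM) preincubated 15 min RT with compounds, then 500 nM biotinylated H3K9 peptide and 20 uM SAM added; 2 h RT reaction. Monomethyl-H3K9 product detected by AlphaScreen with anti-H3K9me1 antibody, streptavidin donor and anti-rabbit IgG acceptor beads.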
# ALOX12 inh: blocks human arachidonate 12S-lipoxygenase | P18054 | purified 12hLO, xylenol orange hydroperoxide absorbance | Potency, µM (top dose mostly 108 µM), inactives show at the top dose activity change, negative = inhibition, hits mostly inhibitors | hit rate 1.1% among 580,000 | AID 1671190; also: % is scaled to controls: 0 for no effect and ±100 for the full control effect
#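 Hydroperoxide product was detected by ferrous iron/xylenol orange as the 573 to 405 nm absorbance ratio. Arachidonic acid at 40 uM (final) was turned over for 30 min at room temperature by 150 nM human 12hLO, pH 7.0 Hepes buffer, after 15 min compound preincubation.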
# JMJD2A Tudor: blocks the human JMJD2A Tudor domain | Potency, µM (doses to about 114 µM), for inactives: top-dose activity change, negative = inhibition, hits mostly inhibitors | hit rate 4.4% among 390,000 | AID 504339 | AlphaScreen JMJD2A-Tudor / H3K4me3 peptide binding; also: % is scaled to controls: 0 for no effect and ±100 for the full control effect; nearly all actives have a fitted effect of over 50% in size
# BAZ2B inh: blocks human BAZ2B; Q9UIF8; AlphaScreen BAZ2B-H3K14Ac peptide displacement; Potency, µM (doses to about 114 µM), inactives show at the top dose activity change, negative = inhibition, most hits filed as inhibitors; hit rate 4.4% among 360,000; also: % is scaled to controls: 0 for no effect and ±100 for the full control effect; nearly all actives have a fitted effect of over 60% in size
#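 In this displacement format the biotinylated H3(5-23) peptide acetylated at Lys14 serves as ligand at 50 nM, with BAZ2B at 50 nM in PBS pH 7.4 containing 0.01% Tween-20. Donor and acceptor beads are 10 ug/mL final.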
# * hit, by the source's call; i = inactive; ? = inconclusive; . = no result shown; ! = not confirmed by another sample; [ ] = dose if it differs, or a comment. Rows were chosen to be rich in hits. Some 9% of all compounds tested hit in one or more screens of this group. Calls follow the shape of the dose curve; as a rule, active = well fitted curve in the direction sought with a large enough effect; inconclusive = small, poorly fitted or top-dose-only effect, or another doubt; inactive = no such curve, though single readings can be large; an effect the other way counts as inactive or inconclusive. Potency is read from the fitted curve at half-maximal effect.
SMILES,PLK1 PBD block,HP1b binding inh,G9a block,ALOX12 inh,JMJD2A Tudor,BAZ2B inh
COCCOCc1nc(C2CCN(C(=O)NC3CCCCC3)CC2)no1,.,.,.,68.2%,.,.
O=C(CN1CCN(c2ccc(F)cc2)CC1)Nc1ccccc1[N+](=O)[O-],?,50.1µM*,-4.3%,-18.3%,?,?
CC1(C)C(=O)OC(c2cccn2-c2ccc([N+](=O)[O-])cc2)C2(CCCCC2)C1=O (stereo not given),1.4%,32.9%,1.5%,-2.8%,5.5%,5.4%
Cc1c(NC(=O)C(C)OC(=O)/C=C/c2ccco2)c(=O)n(-c2ccccc2)n1C (stereo not given),26.7µM*,44.7µM*,?,-4.8%,20µM*,50.1µM*
COc1ccc(CN2CCC(N(CCc3ccccc3)Cc3ccccc3)CC2)c(OC)c1,-5.7%,?,?,?,3.16µM*,39.8µM*
CCN1CCN(C(=S)NCCc2ccccc2)CC1,-6.9%,?,?,-23.6%,3.16µM*,79.4µM*
Cc1cccc(NC(=O)CSCC(=O)Nc2ccccc2N2CCCCC2)c1,1.2%,10.2%,-28.1%[59 µM],-14.1%,8.2%,-2.8%
COc1ccc(N2CCN(C(=O)C3(S(=O)(=O)c4ccc(C)cc4)CC3)CC2)cc1,-6.4%,-8.6%,70.8µM*,-7.0%,-17.5%,-23.4%
Cc1ccc(N2C(=O)N[C@@H]3CCN(C(=O)c4ccc(C(F)(F)F)cc4)[C@@H]3C2=O)cc1,.,.,.,76.1%[176 µM],.,.
COc1ccccc1C(=O)NNC(=O)C(=O)Nc1ccc(C)cc1,-17.5%,17.8%,9.5%,1.8%,-7.0%,-1.9%
COc1ccc(-n2c(Cc3cccn3C)nnc2SCC(=O)Nc2ccccc2)cc1,?,-18.3%,28.2µM*,i,?,?
C=CC[C@@H](CC(=O)N(CCO)Cc1ccccc1)C(=O)N[C@H](COC(=O)[C@@H](CC=C)CC(=O)OC(C)(C)C)Cc1c[nH]c2ccccc12,1.4%,10.1%,.,?,?,.
COCCN(C(=O)CCCc1nc2ccccc2s1)c1c(N)n(CC(C)C)c(=O)[nH]c1=O,23.8µM*,41.5%,?,3.0%,-3.4%,7.9%
Cc1sc(N2CCOCC2)nc1-c1ccc(NS(C)(=O)=O)cc1,.,.,.,35.5µM*,.,.
C/C(O)=C(\N=Nc1cc(C)ccc1O)C(N)=O,29.9µM*,?,?,?,-27.1%[11.4 µM],?
O=C(CN1CCCCC1)Nc1ccc(NC(=O)c2ccccc2Cl)cc1Cl,-6.3%,7.4%,10µM*,-20.2%,-19.0%,-4.8%
COc1ccc(N2CC(C(=O)Nc3nnc(SCC(=O)NCc4ccco4)s3)CC2=O)cc1 (stereo not given),?,-4.6%,44.7µM*,-12.1%,?,50.1µM*
O=C(NC(c1ccccc1)c1ccc2c3c(cccc13)CC2)c1cccc(F)c1 (stereo not given),.,.,.,-2.2%,.,.
Cc1cnc(CN2CCCC(C(=O)c3ccc4c5c(cccc35)CC4)C2)[nH]1 (stereo not given),-9.6%,?,?,84.7%,50.1µM*,?
Cc1cc(C)c(C)c(OCCN2CC(C)OC(C)C2)c1 (stereo not given),-2.3%,?,1.78µM*,?,5.62µM*,31.6µM*
Cc1cc(C)c[n+](CC(=O)c2ccc(NC(=O)c3ccccc3)cc2)c1,-6.8%,31.2%,.,1.9%,-3.1%,-9.3%
O=C(CN1CCN(Cc2ccccc2Cl)CC1)N/N=C/C=C\c1ccccc1[N+](=O)[O-],-0.9%,-11.9%,20.5%[59 µM],.,?,-38.7%
COc1ccc2c(c1)C1NC(=S)NC(C)(O2)C1C(=O)Nc1ccc(Cl)cc1 (stereo not given),-16.2%,10.1%,-18.0%,39.8µM*,-17.1%,-32.2%
COc1cccc(-c2cc(C(=O)Nc3ccccc3)c3ccccc3n2)c1,-0.4%,33.6%,.,?,7.2%,.
COc1cc2c(cc1OC)-c1cc(Nc3cccc(F)c3)nc(=O)n1CC2,-5.1%,-5.1%,58.5%,-3.8%,-2.1%,18.9%
SMILES,PLK1 PBD block,HP1b binding inh,G9a block,ALOX12 inh,JMJD2A Tudor,BAZ2B inh
Cc1c(CCC(=O)N[C@@H](CCCNC(N)=O)C(=O)O)c(=O)oc2cc3oc4c(c3cc12)CCCC4,-15.0%,?,-4.8%,-12.0%,-27.5%,-12.3%
CCC(=O)OCC(=O)Nc1cc(C)c(C)cc1[N+](=O)[O-],23.8µM*,-17.9%,-7.4%[59 µM],-14.2%,?,?
CCCNC(=O)N[C@@H]1CCC[C@@H](C(=O)N(CC)CC)CC(=O)N(C)C1,.,.,.,39.8µM*,.,.
CCN(CC)N=Nc1ccc(C(=O)O)cc1,4.8%,39.8%,2µM*,?,-2.1%,1.2%
Cc1ccnc(NC(=O)c2ccc3[nH]c(=O)c(=O)[nH]c3c2)c1,-0.1%,26.6%,-9.8%,-23.6%,0.8%,-16.6%
O=C(/C=C/c1ccco1)NC(=S)Nc1ccc(C(=O)O)cc1,?,70.8µM*,10µM*,?,35.5µM*,31.6µM*
COc1cc(OC)c2c(-c3ccccc3)cc(=O)oc2c1C(CC(=O)N1CCCC1)c1ccc(N(C)C)cc1 (stereo not given),.,?,.,.,22.4µM*,.
COc1cccc(CNC(=O)[C@@H]2C[C@@H](O)CN2C2CCN(C(=O)C3CCCCC3)CC2)c1,.,.,.,40.5%,.,.
Cc1ccc(CCNC(=O)C2CCCN(S(=O)(=O)c3c(C)nn(C)c3C)C2)cc1 (stereo not given),26.7µM*,9.3%,5.8%,11.1%,?,-3.7%
Cn1c(=O)c2cc(NC(=S)NC3CCCCC3)ccc2n1C/C=C/c1ccccc1,1.9%,.,.,39.8µM*,.,.
COc1cccc(OC)c1C(=O)Nc1cccc2ncccc12,.,.,.,0.1%,.,.
CC(C)(C)N1C(=O)Cc2c1nc(N)c1c(N)nc(N3CCCCC3CO)c(C#N)c21 (stereo not given),-19.1%,?,7.94µM*,.,50.1µM*,39.8µM*
Cc1ccc(C(Nc2ccccc2)c2ccc3ccc(C)nc3c2O)c(C)c1 (stereo not given),.,.,.,-12.5%,.,.
CCOc1ccc(CNc2ccc(N3CCN(Cc4ccccc4)CC3)cc2)cc1,-12.8%,?,.,-10.9%,8.91µM*,8.91µM*
O=C(CC1SC2=NCCN2C1=O)Nc1ccc(Br)cc1 (stereo not given),2.4%,20.3%,17.5%[59 µM],2.6%,-18.3%,10.6%
CS(=O)(=O)N1CCOCCNC(=O)[C@@H]2CCC[C@@H]21,.,.,.,15.6%,.,.
COC(=O)c1ccc([C@@H]2Nc3c(cccc3C(F)(F)F)[C@@H]3C=CC[C@@H]32)cc1,.,122.6%,46.5%[59 µM],-8.9%,25.6%,62.4%
CC1(C)CC(=O)C(C(=O)/C=C/c2ccco2)C(=O)C1,9.47µM*,?,22.8%[12.7 µM],?,?,?
CC(C)(Cc1c[nH]c2ccccc12)NCC(O)COc1ccccc1C#N (stereo not given),.,.,-28.8%[12.7 µM],?,.,.
Cc1ccc(-c2nc(C(=O)NC3CCCCCC3)no2)cc1,9.47µM*,46.2%,.,460.3%,15.8µM*,.
CC(C)(C)OC(=O)C[C@@H]1C/C=C\C[C@H](CC(=O)NCCO)C(=O)NC[C@H](c2ccccc2)OC1=O,0.9%,20.5%,.,11.2%,-13.4%,.
Cc1n[nH]c(=O)[nH]c1=O,.,.,16.3%[21.5 µM],.,.,.
COc1ccccc1-c1ccnc(-c2nnc(C)n2-c2ccccc2)c1,.,.,.,10.5%[176 µM],.,.
COc1ccc(N2CCN(C(=O)c3ccc4c(c3)CC(c3ccccc3)OC4=O)CC2)cc1 (stereo not given),-2.3%,-13.2%,10µM*,-26.9%,?,39.8µM*
Nc1nonc1C(=O)N/N=C/c1ccc(-c2cccc(C(=O)O)c2)o1,.,.,31.6µM*,.,.,?
